Structures are written as SMILES. Activity calls are given as the source filed them. The rule behind the calls is not given here.

A short description of this experiment: Brca1-Bard1 BiLC signal decrease – luminescence, single concentration, counter-screen for Mdm2/MdmX interaction inhibitor project, confirmation (AID 504668). The note with it: Brca1/Bard1 bimolecular luciferase complementation counterscreen, at 8 µM, active compounds read high. In general terms: A counterscreen serves to expose hits that act by an unwanted route or on another target.
In the case of `COc1ccccc1-n1c(-c2ccccc2)c[n+]2c1CCc1ccccc1-2`, the inhibition (in general, the relative decrease from the control value, in per cent) is 29% (active).

In the case of `CCN(CC)CCCN=C1N[C@@H](c2cccc(C(F)(F)F)c2)C(C(=O)OC)=C(C)N1CC`, the inhibition was 30.4% (active).

With `CC[C@@]1(C(=O)OC)N[C@H](CN(C)C(=O)Nc2ccc(C(F)(F)F)cc2)[C@@H]2C(=O)N(Cc3ccccc3)C(=O)[C@@H]21`, the inhibition was 32.2% (active).

In the case of `Cc1ccc(O)c(/C=N/NC(=O)Cc2ccc(Cl)cc2)c1`, the inhibition is 33.6% (active).

`O=C(Oc1ccnc2cc(Cl)ccc12)N1CCCCCC1`: the inhibition was 30% (active).

Turning to `CCN1/C(=C/C=C/c2oc3ccc4ccccc4c3[n+]2CC)Oc2ccc3ccccc3c21`, the inhibition is 28.6% (active).

Turning to `N#CC(C#N)=C(Nc1ccc(F)cc1)SCc1cccc(F)c1`, the inhibition is 23.3% (active).

For `CCOc1ccc(N(C(=O)/C=C/C(=O)Nc2cc(C)on2)C(C(=O)NC2CCCC2)c2ccccc2C)cc1` (stereo not given), the inhibition is 27.4% (active).

Take `C#CCOCCOCCOCCNc1nc(N2CCN(C(=O)CCCCCCCCCCNC(=O)[C@H](CO)n3cc(CCCSC)nn3)CC2)nc(N2CCN(C(=O)CCCCCCCCCCNC(=O)[C@H](CCCCN)n3cc(C[C@@H](C)CC)nn3)CC2)n1`: the inhibition was 26.6% (active).

With `CC(C)(C)C(=O)N1CCN(c2ccc(NC(=O)c3ccc([N+](=O)[O-])o3)cc2)CC1`, the inhibition is 30.5% (active).

On to `CC1=[N+](C)c2ccc3ccccc3c2C1(C)C`, for which the inhibition is 28.2% (active).

In the case of `COc1ccc(C(=O)Nc2nc3c(s2)CCCC3)cc1S(=O)(=O)N1CCCc2ccccc21`, the inhibition is 23.4% (active).

As for `CCOc1ccccc1Nc1nnc(SC(C)C(=O)Nc2nc(-c3ccccc3)cs2)s1` (stereo not given), the inhibition is 35.2% (active).

Regarding `O=C(c1ccc(Br)cc1)C(CN1CCOCC1)c1ccccc1` (stereo not given), the inhibition was 24.6% (active).

With `CC1CCN(S(=O)(=O)c2ccc(C(=O)Nc3nnc(-c4ccco4)o3)cc2)CC1`, the inhibition is 34.2% (active).

For the compound `O=C(NNC(=O)c1ccccc1OCc1ccc(F)cc1)c1ccccc1O`, the inhibition is 31.1% (active).

With `COc1cc(C(=O)N/N=C(\Cc2ncc[nH]2)c2ccccc2)cc(OC)c1OC`, the inhibition was 23.7% (active).

For the compound `O=C(c1ccco1)N1CCN(C(=O)C2CCCc3c2[nH]c2ccc(Cl)cc32)CC1` (stereo not given), the inhibition is 28.5% (active).

`Cc1cc(C(=O)NC2CCCc3c2cnn3-c2cccc(C)c2C)no1` (stereo not given): the inhibition was 23.6% (active).

Consider `Cc1nc(-n2[nH]c3c(c2=O)CCCC3)[nH]c(=O)c1Cc1ccccc1`, for which the inhibition is 30.8% (active).

Regarding `CC(=O)OC[C@H]1O[C@@H](n2ncc(=O)[nH]c2=O)[C@H](OC(C)=O)[C@@H]1OC(C)=O`, the inhibition is 31.6% (active).

As for `CC(C)=CCc1c2c(c(O)c3c(=O)c4c(oc13)-c1cc(O)c(O)cc1OC4C=C(C)C)C=CC(C)(C)O2` (stereo not given), the inhibition was 34.4% (active).

Consider `C/C(=N\NC(=O)c1cc2ccccc2cc1O)c1ccccn1`, for which the inhibition is 24.3% (active).

As for `CN(C)C1CCN(Cc2cc(COCc3ccccc3)c3cccnc3c2O)C1` (stereo not given), the inhibition was 32.8% (active).

As for `Cc1cccn2c(=O)c3cc(C(=O)NCCN4CCOCC4)c(=N)n(Cc4ccc(F)cc4)c3nc12`, the inhibition was 34.8% (active).

Consider `O=C(CCl)NCc1c(Cl)cccc1-n1cccc1`, for which the inhibition is 35.6% (active).

`CC(=O)/C(C#N)=C1\NC(=O)C(Cc2ccccc2Cl)S1` (stereo not given): the inhibition was 30.1% (active).

On to `Oc1ccc(Br)cc1CNc1cccc2cccnc12`, for which the inhibition is 25.6% (active).

Regarding `C/C(=N\NC(=O)c1cc(-c2cccs2)nc2ccccc12)c1ccccn1`, the inhibition is 28.3% (active).

Take `COc1ccc(O)c(/C=N/NC(=O)c2ccc(OCc3cccc(Br)c3)cc2)c1`: the inhibition is 32.8% (active).

`Cc1cccc(/C=N/NC(=O)Cc2ccc(Cl)cc2)c1O`: the inhibition is 29.9% (active).

As for `Oc1ccc(CNc2ccc(F)cc2)c2cccnc12`, the inhibition is 36% (active).

`COc1cc(/C=C2\CC/C(=C\c3cc(OC)c(O)c(OC)c3)C2=O)cc(OC)c1O`: the inhibition was 25.6% (active).

Consider `CC(C)[C@@H]1CC[C@@H](C)C[C@H]1OC(=O)C[n+]1cc(-c2ccc(Cl)cc2)n2c1CCCCC2`, for which the inhibition is 28.7% (active).

With `CCOC(=O)c1c(-c2ccccc2)oc2ccc(OCC(O)CNCCN(C)C)cc12` (stereo not given), the inhibition is 35.1% (active).

`COc1ccccc1NCC(=O)N/N=C/c1c(O)ccc2ccccc12`: the inhibition was 24.6% (active).

Consider `O=C(/C=C/c1ccccc1)NC(NC(=S)Nc1cc(Cl)ccc1Cl)C(Cl)(Cl)Cl` (stereo not given), for which the inhibition is 31.2% (active).

In the case of `CCCC(=O)NC(c1ccco1)c1cc(Cl)c2cccnc2c1O` (stereo not given), the inhibition was 23.3% (active).

For `CC1=NN(c2nc(-c3ccc(C)cc3)cs2)C(=O)C1N=Nc1ccccc1O` (stereo not given), the inhibition was 32.5% (active).

With `CC(=O)c1c(C)[nH]c(C(=O)N2CCN(c3cc(Cl)ccc3C)CC2)c1C`, the inhibition was 34% (active).

For the origin of these results see PubChem BioAssay.
